Assay results from PubChem BioAssay AID651812 (National Center for Advancing Translational Sciences (NCATS), 2012).
The whole screen tested about 2,100 compounds, of which about 650 (31%) were called active. Another 16% or so got no clear call; they are omitted. The list shows a part of the results. A number with no mark means an inactive call. The call rests on the fitted dose curve; in most records, active means well fitted inhibition curve with a large enough effect; inconclusive means small, poorly fitted or top-dose-only effect; inactive means flat fitted curve, though single readings scatter.

Experiment: qHTS for inhibitors of Vif-A3G interactions: Cherry picks; further: nearly all actives have a fitted effect of over 80% in size; on activity, negative = fluorescence increase: % of control where 0% means no effect
Conditions: HeLa A3G-eYFP + Vif (tagged APOBEC3G with the HIV-1 protein that degrades it), 24 h; Potency: eYFP fluorescence increase; series mostly up to 36.9 µM; activity, negative = fluorescence increase: at the top concentration
Method in brief: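 Cherry-picked compounds tested at several concentrations on A3G-eYFP/Vif HeLa cells for 24 hours; loss of Vif-driven degradation read as eYFP fluorescence by cytometric plate imaging, 488 nm excitation, 500-530 nm emission.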
Potency means the concentration at half of the fitted maximal effect.

Compound | activity, negative = fluorescence increase | Potency
CCS(=O)(=O)N1CCc2cc(C(=O)N3CCN(c4cccc(C(F)(F)F)c4)CC3)ccc21 | 1.28% [at 46.1 µM] | 
Cc1ccc(-c2csc(NC3OC(=O)c4ccccc43)n2)cc1 (stereo unspecified) | 1.91% | 
COc1ccc2oc(=O)c(-c3nc4ccccc4o3)cc2c1 |  | 20.6 µM (active)
Cc1ccc(NC(=S)NC(=O)c2ccc(F)cc2)cc1S(=O)(=O)Nc1cccc(Cl)c1 | 3.25% [at 46.1 µM] | 
CCCn1nc(C(=O)N2CC(=O)Nc3ccccc32)c2ccccc2c1=O | -5.96% | 
CC(C)N1CCc2c(sc(NC(=O)c3ccc(S(=O)(=O)N4CCOCC4)cc3)c2C#N)C1 |  | 20.6 µM (active)
CCCNC(=O)c1ccccc1NC(=O)c1ccc2c(c1)NC(=O)C(C)S2 (stereo unspecified) | -10.8% | 
O=C(Nc1ncc(Cc2ccc(SC(F)F)cc2)s1)c1ccccc1 | -0.547% | 
Cc1c(=O)n(OCc2ccc(Cl)cc2)c2ccccc2[n+]1[O-] | -13.2% | 
CC(=O)c1cccc(NC(=O)C2CCCN(S(=O)(=O)c3cccc4nonc34)C2)c1 (stereo unspecified) | -16.3% [at 46.1 µM] | 
CC1CC(C)CN(CC(=O)c2c[nH]c3ccccc23)C1 (stereo unspecified) |  | 18.4 µM (active)
COc1ccc(C(=O)/C=C2/c3ccccc3CC(C)(C)N2C)cc1 | -5.1% | 
O=C1NC(=Nc2ccccc2Cl)S/C1=C\c1cc([N+](=O)[O-])ccc1O | -12.2% | 
O=C(/C=C/c1ccco1)NC(=S)Nc1cccc(-c2nc3ccccc3o2)c1 | -10.6% | 
CCN(CC)c1ccc(/C=C/c2ccnc3ccccc23)cc1 |  | 23.1 µM (active)
CCOC(=O)N1CCN(C(=O)c2cc(-c3ccc(OCC)cc3)nc3ccccc23)CC1 | 0.415% | 
Nc1c(C(=O)c2ccccc2)sc2nsc(SCCN3CCCC3)c12 |  | 19.8 µM (active)
CO/N=C\CC(=O)Nc1ccc(Oc2ccccc2)cc1 | -4.61% | 
Cc1ccc(F)c(S(=O)(=O)NC(=O)C2(C)CCN2C(=O)Cc2ccc(Cl)cc2Cl)c1 (stereo unspecified) | 3.77% | 
Cc1ccc(CNC(=O)c2ccc3c(c2)NC(=O)C(CS(=O)(=O)Cc2cccc(C)c2)N3)cc1 (stereo unspecified) |  | 20.6 µM (active)
Cc1cc(C(=O)N/N=C/c2ccc(C)o2)c2ccccc2n1 | -9.53% | 
CCN(CC(=O)Nc1ccccc1-c1ccccc1)Cc1nc2ccccc2c(=O)[nH]1 | -5.74% | 
COc1cc2c(c(OC)c1OC)-c1ccc(N(C)CC(OC)OC)c(=O)cc1[C@@H](NC(C)=O)CC2 | -15.4% | 
O=C1/C(=C\c2ccc(O)cc2)SC(=S)N1Cc1ccccc1 | 8.8% [at 46.1 µM] | 
COc1ccc(NC(=O)c2ccc3c(c2)c(C)c(C)n3Cc2ccc(F)cc2)cc1 | 0.527% [at 46.1 µM] | 
Cc1noc(C)c1COc1ccc(C(=O)NNC(=O)c2ccccc2F)cc1 | -3.72% | 

Compound | activity, negative = fluorescence increase | Potency
C=CCn1cc(/C=C/c2cc[n+](C)cc2)c2ccccc21 |  | 7.04 µM (active)
Cc1ccc(N2C(=O)[C@@H]3[C@H](C2=O)[C@H]2C=C(C(=O)c4ccccc4)C=CN2[C@@H]3C(=O)c2ccc(Cl)cc2)cc1 | 2.29% [at 46.1 µM] | 
CN(C)c1ccc(/C=C(\C#N)C(=O)Nc2nc3c(s2)CCN(Cc2ccccc2)C3)cc1 |  | 1.12 µM (active)
Cc1nc2c3cc(F)ccc3n(Cc3ccccc3)c2s1 | -4.45% | 
O=[N+]([O-])c1ccccc1C1Nc2cccc3cccc(c23)N1 | 9.33% [at 46.1 µM] | 
COC(=O)c1sc(-c2cccs2)cc1NC(=O)/C=C/C(=O)O | 4.29% | 
COc1cc(/C=C2\SC(=S)N(Nc3ncc(C(F)(F)F)cc3Cl)C2=O)ccc1O |  | 18.4 µM (active)
CC(=O)c1cccc(-c2ccnc3c2CC(C(=O)Nc2ccc4c(c2)OCO4)O3)c1 (stereo unspecified) | -0.931% | 
Cc1ccc(CNC(=O)C2CC(c3cc(C(F)(F)F)cc(C(F)(F)F)c3)=NO2)o1 (stereo unspecified) | -0.774% | 
Oc1ccc(C2=NNC(=NCc3ccc4c(c3)OCO4)SC2)c(O)c1 | -6.47% | 
CCOCCC(=O)Nc1ccc2c(c1)c(=O)n(C)n2C/C=C/c1ccccc1 | 0.9% | 
C/C(=N/Nc1ccc([N+](=O)[O-])cc1)c1c[nH]c2ccccc12 |  | 8.2 µM (active)
Cc1ccccc1NC(=O)CSC1=C(C#N)C(c2ccsc2)CC(=O)N1 (stereo unspecified) | -3.24% | 
CC1(C(=O)NCc2ccco2)Cc2c(-c3cccc(C(N)=O)c3)ccnc2O1 (stereo unspecified) | -3.61% | 
COc1cc2c(cc1OC)CN(C(=O)c1ccc3nc[nH]c3c1)CC2 | -3.55% | 
Cc1ccc2nsnc2c1NC(=O)c1ccc(-c2cc(Cl)ccc2Cl)o1 |  | 15.8 µM (active)
CN(C)c1ccc(/C=C2/C[N+](C)(C)C/C(=C/c3ccc(N(C)C)cc3)C2=O)cc1 |  | 9.2 µM (active)
COc1cc(/C=C2\SC(=S)N(NC(=O)c3ccccc3O)C2=O)ccc1O |  | 23.1 µM (active)
COc1cc(/C=C/c2ccnc3ccccc23)ccc1N(C)C |  | 20.6 µM (active)
CC(=O)n1c2ccccc2c2nc3ccccc3nc21 |  | 9.2 µM (active)
CCOC(=O)c1ccc(NC(=O)CSc2nc(-c3ccc(OC)cc3)cc(C(F)(F)F)c2C#N)cc1 |  | 20.6 µM (active)
Clc1ccccc1Cn1c(/C=C/c2ccco2)nc2ccccc21 | -3.73% | 
COC(=O)[C@@]1(Cc2ccccc2)[C@@H]2C(=CC(=O)[C@H]2CC(=O)C(=O)N(C)C)CN1C(=O)c1ccccc1 | 0.342% | 
c1ccc2c(CCc3c[nH]c4ccccc34)ccnc2c1 |  | 23.1 µM (active)
O=C(NCc1ccc2c(c1)OCO2)c1cc([N+](=O)[O-])ccc1N1CCCCC1 | -15.2% | 
